Among the data in PubChem BioAssay (Tox21) are Potency and outcome values, retold here.

Experiment [1] in a line: qHTS assay to identify small molecule antagonists of the sonic hedgehog signaling (Shh) pathway (AID 1259369; calls by dose curve; note: nearly all actives have a fitted effect of over 45% in size; note: potency is the fitted concentration of half-maximal effect). A digest of the protocol:
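Conditioned medium drives Shh signalling in 3T3Gli1-Luc cells; compounds in DMSO co-applied, 24hr at 37 C, then luciferase luminescence.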

For experiment [2], the target named is Androgen receptor (Homo sapiens) (UniProt P10275). The experiment can be described thus: qHTS assay to identify small molecule agonists of the androgen receptor (AR) signaling pathway in the presence of an antagonist (AID 1259381; calls by dose curve; note: nearly all actives have a fitted effect of over 15% in size). A digest of the protocol: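 Using human MDA-kb2 cells with an MMTV promoter–luciferase construct (AR and GR response elements), agonist activity is scored under 3.0uM nilutamide (final) co-treatment; 16hr incubation, 37C, luminescence readout via ONE-Glo.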

Experiment [3] in a line: qHTS assay to identify small molecule antagonists of the estrogen receptor beta (ER-beta) signaling pathway - cell viability counter screen (AID 1259382). Note: series mostly up to about 92 µM; nearly all actives have a fitted effect of over 55% in size. An outline of the steps: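 Agonist-stimulated (1nM E2) ER-beta-UAS-bla HEK293T cells are incubated with library compounds for 16 hr at 37C. Cell viability is then assessed in the reporter-assay wells by adding CellTiter-Glo and reading luminescence after 30 min.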

The target in experiment [4] is Estrogen receptor (Homo sapiens) (UniProt P03372). The experiment can be described thus: qHTS assay to identify small molecule agonists of the estrogen receptor alpha (ER-alpha) signaling pathway in the presence of an antagonist (AID 1259383; calls by dose curve; note: nearly all actives have a fitted effect of over 15% in size; note: potency is the fitted concentration of half-maximal effect; for activation: top concentration of the series differs between compounds). A digest of the protocol: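 Using VM7Luc4E2 cells seeded 24hr before treatment, antagonist ICI-182,780 (10.0nM final) was added, followed by compounds at 15 concentrations. Plates incubated 22hr; ONE-Glo luminescence quantified reporter activity.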

The nature of experiment [5]: qHTS assay to identify small molecule agonists or antagonists of the thyroid stimulating hormone receptor (TSHR) signaling pathway - wild type cell line counter screen (AID 1259384; calls by dose curve). A digest of the protocol: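 Wild-type HEK293 cells were plated 18 h at 37 C/5% CO2, pin-dosed with compound plus Ro20-1724 medium, held 30 min at room temperature, then given cAMP-d2 and anti-cAMP-cryptate; fluorescence was read after 1 h. Fifteen concentrations, triplicate.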

For experiment [6], the target named is Thyrotropin receptor (Homo sapiens) (UniProt P16473). The experiment can be described thus: qHTS assay to identify small molecule antagonists of the thyroid stimulating hormone receptor (TSHR) signaling pathway (AID 1259385; calls by dose curve; note: nearly all actives have a fitted effect of over 20% in size; note: potency is the fitted concentration of half-maximal effect). A digest of the protocol:
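TSHR-HEK293 cells were plated and held 18 h at 37C/5% CO2, then given compound plus Ro20-1724 and stimulated with TSH at 1.5 ng/mL final. After 30 min at room temperature, cAMP was detected with cAMP-d2/anti-cAMP-cryptate (1 h) by fluorescence.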

Experiment [7] in a line: qHTS assay to identify small molecule agonists of the estrogen receptor alpha (ER-alpha) signaling pathway in the presence of an antagonist - cell viability counter screen (AID 1259386).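 Note: cells exposed to compounds for 22 h at 37 °C before the viability read; nearly all actives have a fitted effect of over 30% in size.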 Note: potency is the fitted concentration of half-maximal effect. A digest of the protocol:
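ICI-182,780 at 10.0nM final accompanies the compound titration (15 concentrations, 22hr, 37C) on VM7Luc4E2 cells. The CellTiter-Fluor fluorescence readout runs in the same wells as the luciferase assay.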

In experiment [8] the target is Progesterone receptor (Homo sapiens) (UniProt P06401). In words: qHTS assay to identify small molecule agonists of the progesterone receptor (PR) signaling pathway (AID 1346784; calls by dose curve; note: nearly all actives have a fitted effect of over 30% in size). A digest of the protocol:
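Cells (PR-UAS-bla HEK 293T, GripTite) were plated in assay medium containing 2% charcoal-stripped FBS and incubated 6 hr. Test compounds in DMSO were added for 16 hr at 37C. FRET substrate was then loaded for 2 hr at room temperature before fluorescence reading.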

The target is the same in experiment [9]. In words: qHTS assay to identify small molecule antagonists of the progesterone receptor (PR) signaling pathway (AID 1346795; active = well fitted inhibition curve with a large enough effect in the signal ratio in the repeat runs, not every such curve was filed as active; the % refers to the signal ratio; note: potency is the fitted concentration of half-maximal effect). A digest of the protocol: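 Antagonist mode: compounds tested against 1 nM (final) promegestone stimulation in HEK293T cells expressing PR-UAS-bla reporter, 16 hr at 37C, 5% CO2; beta-lactamase activity detected via B/G FRET substrate after 2 hr at room temperature.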

Experiment [10] in a line: qHTS assay to identify small molecule antagonists of the TGF-beta/Smad signaling pathway - cell viability counter screen (AID 1346824). Note: nearly all actives have a fitted effect of over 50% in size. An outline of the steps:
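SBE-bla HEK 293T cells were plated overnight at 37 C, then given compounds in DMSO plus TGF-beta1 (added as 0.25 ng/mL solution) for 5 hr. After the bla read, CellTiter-Glo was added to the same wells and luminescence read after 30 min at room temperature.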

Experiment [11] can be described thus: qHTS assay to identify small molecule agonists of the TGF-beta/Smad signaling pathway - cell viability counter screen (AID 1346829). Note: top concentration of the series differs between compounds; nearly all actives have a fitted effect of over 45% in size. A digest of the protocol:
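SBE-bla HEK 293T cells plated overnight, compound exposure 5 hr at 37 C. Viability read in the same wells by CellTiter-Glo luminescence after 30 min at room temperature, following the beta-lactamase read.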

Experiment [12] is described as follows: qHTS assay to identify small molecule agonists of the TGF-beta/Smad signaling pathway (AID 1346859; active = well fitted activation curve with a large enough effect in the signal ratio in the repeat runs, not every such curve was filed as active; the % refers to the signal ratio; note: series mostly up to about 77 µM). An outline of the steps: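 Reporter line: HEK 293T with stably integrated SBE-controlled beta-lactamase. Compound exposure lasts 5 hr at 37 C and 5% CO2; substrate loading follows for 2 hr at room temperature, with emission read at 460 and 530 nm.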
Experiment [13] addresses Thyrotropin-releasing hormone receptor (Homo sapiens) (UniProt P34981). In words: qHTS assay to identify small molecule antagonists of the thyrotropin-releasing hormone receptor (TRHR) signaling pathway (AID 1346877; active = well fitted inhibition curve with a large enough effect in the repeat runs, not every such curve was filed as active; note: series mostly up to about 51 µM). An outline of the steps:
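Screening used HEK293 cells engineered with TRHR, with a brief 5 min room-temperature compound exposure preceding addition of TRH to 1 nM. The read-out was kinetic calcium-dye fluorescence, concentration-response from 15 doses in triplicate.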

Experiment [14] can be described thus: qHTS assay to identify small molecule agonists of the estrogen receptor beta (ER-beta) signaling pathway - cell viability counter screen (AID 1259380). Note: nearly all actives have a fitted effect of over 30% in size. Note: potency is the fitted concentration of half-maximal effect. An outline of the steps: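 Cells used were ER-beta-UAS-bla HEK293T in medium with 2% charcoal-stripped FBS. They were treated for 16 hr at 37C. Viability came from CellTiter-Glo luminescence.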
The nature of experiment [15]: qHTS assay to identify small molecule antagonists of the progesterone receptor (PR) signaling pathway - cell viability counter screen (AID 1346798). Note: series mostly up to about 92 µM; nearly all actives have a fitted effect of over 50% in size. A digest of the protocol:
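Counter screen for cytotoxicity: viability of PR-UAS-bla HEK293T cells was measured with CellTiter-Glo luminescence following 16 hr compound exposure in the presence of R5020.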

For experiment [16], the target named is Thyrotropin-releasing hormone receptor (Homo sapiens) (UniProt P34981). In words: qHTS assay to identify small molecule agonists of the thyrotropin-releasing hormone receptor (TRHR) signaling pathway (AID 1346891; calls by dose curve;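 note: HEK293 cells expressing TRHR with calcium dye readout; series mostly up to about 58 µM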). A digest of the protocol:
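Cells: TRHR-Hek293, seeded and incubated 18 h. Dye loading: 2 h at 37 °C. Compound added from DMSO stock by pin tool. Read-out: kinetic calcium fluorescence over 3 min.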

Experiment [17] is described as follows: qHTS assay to identify small molecule agonists of the androgen receptor (AR) signaling pathway in the presence of an antagonist - cell viability counter screen (AID 1259379). Note: nearly all actives have a fitted effect of over 25% in size. Note: potency is the fitted concentration of half-maximal effect. A digest of the protocol: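 A CellTiter-Fluor read-out measured viability of MDA-kb2 reporter cells (MMTV promoter with AR and GR response elements). Treatment: nilutamide 3.0uM final with compounds at 15 concentrations, 16 hr, 37C, 0% CO2.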

For experiment [18], the target named is Estrogen receptor beta (Homo sapiens) (UniProt Q92731). The experiment can be described thus: qHTS assay to identify small molecule agonists of the estrogen receptor beta (ER-beta) signaling pathway (AID 1259377; active = well fitted activation curve with a large enough effect in the signal ratio in the repeat runs, not every such curve was filed as active; the % refers to the signal ratio). An outline of the steps: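 Agonist mode cell assay in GripTite HEK293T cells expressing an ER-beta fusion that drives beta-lactamase from an Upstream Activator Sequence; 16 hr compound exposure at 37C, then 2 h LiveBLAzer B/G FRET substrate at room temperature, fluorescence read-out.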

Experiment [19] shares this target. The experiment can be described thus: qHTS assay to identify small molecule antagonists of the estrogen receptor beta (ER-beta) signaling pathway (AID 1259378; active = well fitted inhibition curve with a large enough effect in the signal ratio in the repeat runs, not every such curve was filed as active; the % refers to the signal ratio). An outline of the steps:
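ER-beta-UAS-bla HEK293T (GripTite) cells in 2% charcoal-stripped FBS medium were preincubated 6 hr at 37C, dosed with compound, then stimulated with 1 nM E2 (final) for 16 hr; beta-lactamase reporter read by B/G FRET fluorescence after 2 hr substrate loading.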

The nature of experiment [20]: qHTS assay to identify small molecule agonists of the progesterone receptor (PR) signaling pathway - cell viability counter screen (AID 1346799; calls by dose curve; note: nearly all actives have a fitted effect of over 45% in size). A digest of the protocol:
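Cells (PR-UAS-bla HEK293T) are plated at 3,000/well in 2% charcoal-stripped FBS medium, rested 6 hr, dosed and incubated 16 hr at 37C. CellTiter-Glo is then added and luminescence measured after 30 min at room temperature.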

Results filed as inconclusive are left out. Calls of active or inactive are those of the source. Unless noted, calls come from the whole dose curve; as a rule, active = well fitted curve in the direction sought with a large enough effect in the repeat runs; inconclusive = weak or mixed curves; inactive = no such curve, though single readings can be large; an effect the other way counts as inactive or inconclusive.

Chain of Estrogen receptor beta (Homo sapiens) (Q92731 whole entry, looked up, the tested form may be a part): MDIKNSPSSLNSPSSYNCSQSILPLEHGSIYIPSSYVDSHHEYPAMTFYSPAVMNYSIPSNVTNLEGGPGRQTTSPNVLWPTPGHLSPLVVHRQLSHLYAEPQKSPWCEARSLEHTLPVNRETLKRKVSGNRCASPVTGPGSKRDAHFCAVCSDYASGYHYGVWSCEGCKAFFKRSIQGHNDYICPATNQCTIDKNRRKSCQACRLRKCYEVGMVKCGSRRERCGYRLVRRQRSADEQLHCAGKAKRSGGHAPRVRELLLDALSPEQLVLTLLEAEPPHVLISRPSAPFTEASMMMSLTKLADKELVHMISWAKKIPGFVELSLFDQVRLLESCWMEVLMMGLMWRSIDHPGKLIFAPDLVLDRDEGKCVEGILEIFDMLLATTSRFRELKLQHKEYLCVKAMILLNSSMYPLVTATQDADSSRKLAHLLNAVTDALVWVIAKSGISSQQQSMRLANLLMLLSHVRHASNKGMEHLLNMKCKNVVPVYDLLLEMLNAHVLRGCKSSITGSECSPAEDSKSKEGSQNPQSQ
Chain of Thyrotropin receptor (Homo sapiens) (P16473 whole entry, looked up): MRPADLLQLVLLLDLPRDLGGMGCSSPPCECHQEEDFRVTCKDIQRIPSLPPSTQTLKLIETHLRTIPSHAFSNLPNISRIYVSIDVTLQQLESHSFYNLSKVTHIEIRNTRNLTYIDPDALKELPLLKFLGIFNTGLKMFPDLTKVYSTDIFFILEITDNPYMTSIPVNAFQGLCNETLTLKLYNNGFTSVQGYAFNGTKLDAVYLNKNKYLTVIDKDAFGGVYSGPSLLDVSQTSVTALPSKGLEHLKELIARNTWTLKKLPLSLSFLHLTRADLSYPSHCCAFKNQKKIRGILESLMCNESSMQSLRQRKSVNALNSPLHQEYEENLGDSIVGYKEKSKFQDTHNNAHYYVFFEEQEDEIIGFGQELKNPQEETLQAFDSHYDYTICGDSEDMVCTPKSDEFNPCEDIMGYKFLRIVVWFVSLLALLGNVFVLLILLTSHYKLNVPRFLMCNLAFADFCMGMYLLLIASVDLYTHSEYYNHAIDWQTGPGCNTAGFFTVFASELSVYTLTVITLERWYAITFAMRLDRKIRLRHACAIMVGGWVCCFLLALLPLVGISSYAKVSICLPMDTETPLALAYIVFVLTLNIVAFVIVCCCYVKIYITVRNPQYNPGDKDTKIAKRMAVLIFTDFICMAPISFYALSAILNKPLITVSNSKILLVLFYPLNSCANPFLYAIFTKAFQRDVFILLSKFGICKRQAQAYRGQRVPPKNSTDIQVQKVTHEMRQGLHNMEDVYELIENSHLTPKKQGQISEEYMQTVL
Chain of Progesterone receptor (Homo sapiens) (P06401 whole entry, looked up): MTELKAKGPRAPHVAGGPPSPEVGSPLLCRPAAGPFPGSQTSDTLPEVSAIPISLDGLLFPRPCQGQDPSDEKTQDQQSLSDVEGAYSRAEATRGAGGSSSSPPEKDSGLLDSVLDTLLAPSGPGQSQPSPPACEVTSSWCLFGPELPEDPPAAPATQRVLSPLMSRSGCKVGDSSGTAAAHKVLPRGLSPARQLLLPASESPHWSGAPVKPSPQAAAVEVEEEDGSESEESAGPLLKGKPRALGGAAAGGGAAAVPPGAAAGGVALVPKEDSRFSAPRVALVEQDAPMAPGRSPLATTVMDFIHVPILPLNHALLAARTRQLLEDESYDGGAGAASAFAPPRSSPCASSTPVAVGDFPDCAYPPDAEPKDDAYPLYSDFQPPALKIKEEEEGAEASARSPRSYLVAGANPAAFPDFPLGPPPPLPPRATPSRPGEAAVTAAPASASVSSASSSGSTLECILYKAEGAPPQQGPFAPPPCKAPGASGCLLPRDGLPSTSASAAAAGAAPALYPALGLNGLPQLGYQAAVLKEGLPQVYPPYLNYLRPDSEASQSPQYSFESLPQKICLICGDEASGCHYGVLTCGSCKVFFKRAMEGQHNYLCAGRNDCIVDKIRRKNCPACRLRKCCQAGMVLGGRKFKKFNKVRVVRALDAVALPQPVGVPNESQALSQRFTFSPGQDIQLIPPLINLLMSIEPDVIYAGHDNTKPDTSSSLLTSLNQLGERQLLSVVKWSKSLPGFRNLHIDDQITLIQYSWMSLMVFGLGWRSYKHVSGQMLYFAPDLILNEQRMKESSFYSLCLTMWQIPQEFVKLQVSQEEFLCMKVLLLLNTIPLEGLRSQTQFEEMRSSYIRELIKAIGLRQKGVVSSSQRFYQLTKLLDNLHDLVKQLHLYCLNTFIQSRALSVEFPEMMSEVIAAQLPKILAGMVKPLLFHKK
Chain of Estrogen receptor (Homo sapiens) (P03372 whole entry, looked up): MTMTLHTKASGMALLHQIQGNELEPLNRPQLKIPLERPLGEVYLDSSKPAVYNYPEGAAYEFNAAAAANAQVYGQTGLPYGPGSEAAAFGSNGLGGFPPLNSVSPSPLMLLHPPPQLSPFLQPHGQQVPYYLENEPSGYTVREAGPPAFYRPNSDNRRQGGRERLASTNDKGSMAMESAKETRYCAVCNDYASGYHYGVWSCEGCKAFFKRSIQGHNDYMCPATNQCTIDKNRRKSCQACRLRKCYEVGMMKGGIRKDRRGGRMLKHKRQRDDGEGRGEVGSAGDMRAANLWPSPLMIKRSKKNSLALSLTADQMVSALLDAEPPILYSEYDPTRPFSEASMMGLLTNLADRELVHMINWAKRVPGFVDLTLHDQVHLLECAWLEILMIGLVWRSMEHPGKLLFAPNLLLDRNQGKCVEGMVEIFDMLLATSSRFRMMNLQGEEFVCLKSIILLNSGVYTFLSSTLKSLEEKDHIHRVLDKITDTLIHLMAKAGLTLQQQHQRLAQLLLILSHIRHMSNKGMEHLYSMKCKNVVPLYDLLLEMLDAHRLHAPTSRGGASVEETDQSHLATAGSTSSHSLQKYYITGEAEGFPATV
Chain of Thyrotropin-releasing hormone receptor (Homo sapiens) (P34981 whole entry, looked up): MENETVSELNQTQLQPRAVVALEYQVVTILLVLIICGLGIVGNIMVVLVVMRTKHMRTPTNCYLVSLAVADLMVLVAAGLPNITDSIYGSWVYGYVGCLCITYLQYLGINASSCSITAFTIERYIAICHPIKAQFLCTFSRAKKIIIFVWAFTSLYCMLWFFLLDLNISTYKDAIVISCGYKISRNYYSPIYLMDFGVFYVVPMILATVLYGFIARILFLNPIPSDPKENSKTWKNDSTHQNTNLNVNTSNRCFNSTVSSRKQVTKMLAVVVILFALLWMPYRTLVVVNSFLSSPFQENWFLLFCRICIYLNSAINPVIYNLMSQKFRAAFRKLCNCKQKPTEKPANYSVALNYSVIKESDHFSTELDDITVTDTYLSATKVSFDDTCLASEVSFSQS
Chain of Androgen receptor (Homo sapiens) (P10275 whole entry, looked up): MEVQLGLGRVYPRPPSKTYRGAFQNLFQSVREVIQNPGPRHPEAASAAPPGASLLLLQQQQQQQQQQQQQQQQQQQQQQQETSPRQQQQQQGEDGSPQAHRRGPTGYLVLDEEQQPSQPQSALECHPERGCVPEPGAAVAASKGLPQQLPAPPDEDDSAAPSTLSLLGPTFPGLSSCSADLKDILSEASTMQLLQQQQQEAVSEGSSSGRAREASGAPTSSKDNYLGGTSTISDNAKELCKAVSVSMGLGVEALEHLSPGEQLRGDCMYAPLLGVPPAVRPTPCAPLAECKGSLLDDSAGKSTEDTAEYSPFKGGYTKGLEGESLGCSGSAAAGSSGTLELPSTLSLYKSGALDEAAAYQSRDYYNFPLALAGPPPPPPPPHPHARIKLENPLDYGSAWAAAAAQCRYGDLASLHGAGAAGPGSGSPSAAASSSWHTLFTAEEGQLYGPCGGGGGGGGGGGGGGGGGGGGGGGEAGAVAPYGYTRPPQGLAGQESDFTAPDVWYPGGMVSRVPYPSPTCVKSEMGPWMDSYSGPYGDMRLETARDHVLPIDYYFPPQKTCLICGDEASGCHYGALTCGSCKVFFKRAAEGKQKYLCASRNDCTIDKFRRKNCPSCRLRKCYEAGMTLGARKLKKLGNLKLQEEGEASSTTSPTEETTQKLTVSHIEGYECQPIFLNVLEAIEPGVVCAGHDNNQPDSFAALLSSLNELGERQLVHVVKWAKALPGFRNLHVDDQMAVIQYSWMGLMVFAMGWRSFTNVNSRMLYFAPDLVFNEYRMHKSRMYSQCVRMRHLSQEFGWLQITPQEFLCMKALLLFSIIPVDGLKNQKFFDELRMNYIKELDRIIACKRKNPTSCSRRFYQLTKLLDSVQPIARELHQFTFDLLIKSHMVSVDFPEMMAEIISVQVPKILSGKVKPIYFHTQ

As for `C=CCNc1nc(NCC=C)nc(N2CCN(C(c3ccc(F)cc3)c3ccc(F)cc3)CC2)n1`, the Potency entry in experiment [1], in experiment [2], in [3], in [4], in [7] and in experiment [8] was “inactive” in each case. The molecule was called inactive in [5], in experiment [10], in experiment [11], in experiment [12] and in experiment [13]. Besides, the Potency in [6] is 9.44 µM (active); in [9] it was 2.98 µM (active).
`C=CC(C)(C)CC(=O)OC`: the values for the Potency in [1] and in experiment [14] were 27.4 µM (active) and 5.46 µM (active), respectively. For the same molecule, the Potency entry in [3], in [6], in experiment [7], in experiment [15] and in experiment [16] was “inactive” throughout. For the same molecule, the call in experiment [5], in experiment [10], in experiment [11], in experiment [12] and in experiment [13] was inactive.
On to `CCC(=O)Oc1ccc(/C(CC)=C(\CC)c2ccc(OC(=O)CC)cc2)cc1`, for which the Potency in experiment [1] was 24.3 µM (active); in experiment [4] it was 0.0054 µM (active); in experiment [9] it was 12.2 µM (active). Moreover, the Potency entry in experiment [17], in experiment [3], in experiment [6] and in experiment [7] was “inactive” each time. Also, the molecule was called inactive in experiment [5], in experiment [10], in [11], in [12] and in experiment [13].
For `C[C@@H]1C[C@H]2[C@@H]3CCC4=CC(=O)C=C[C@]4(C)[C@@]3(F)[C@@H](O)C[C@]2(C)[C@H]1C(=O)CO`, the Potency result in experiment [18], in experiment [19], in experiment [17], in experiment [3], in experiment [6] and in experiment [7] was “inactive” in each case. Also, the Potency result in experiment [9], in experiment [15] and in [16] was “inactive” in each case. Also, the call in experiment [5], in experiment [10], in experiment [11], in [12] and in experiment [13] was inactive.
Turning to `NC(=O)Cn1c(=O)cc(CCN2CCN(c3nccc4sccc34)CC2)c2ccc(F)cc21`, the Potency in [1] is 4.86 µM (active). Moreover, the Potency result in experiment [3], in experiment [4], in experiment [8], in experiment [9] and in [16] was “inactive” each time. In addition, the molecule was classed as inactive in experiment [10], in experiment [11] and in experiment [13].
With `COc1ccccc1N=Nc1c(S(=O)(=O)O)cc2cc(S(=O)(=O)O)cc(NC(C)=O)c2c1O`, the Potency entry in [18], in experiment [19], in experiment [14], in [3], in experiment [8] and in experiment [9] was “inactive” in each case. For the same molecule, the Potency result in [15], in experiment [20] and in experiment [16] was “inactive” in each case. Besides, the Potency in [17] was 25.7 µM (active); in [7] it was 22.9 µM (active). In addition, the result in experiment [10], in [11], in experiment [12] and in experiment [13] was inactive.
With `Nc1ccc(Cl)cc1[N+](=O)[O-]`, the Potency entry in experiment [1], in experiment [14], in [2], in [3], in experiment [4] and in experiment [6] was “inactive” throughout. The Potency entry in experiment [8], in experiment [15], in experiment [20] and in experiment [16] was “inactive” throughout. The call in experiment [5], in [11], in experiment [12] and in experiment [13] was inactive.
Take `CC1=CC(O)CC(C)(C)C1` (configuration not stated): the Potency result in experiment [1], in experiment [17], in [3], in [4], in experiment [6] and in experiment [7] was “inactive” each time. The Potency result in experiment [8], in experiment [15] and in experiment [20] was “inactive” throughout. Also, the outcome in experiment [5], in [10], in experiment [11] and in [12] was inactive.
As for `CC1=C(/C=C/C(C)=C\C=C\C(C)=C\C(=O)O)C(C)(C)CCC1`, the Potency entry in experiment [1], in [4], in [15] and in experiment [16] was “inactive” throughout. The call in [10], in experiment [11] and in experiment [13] was inactive.
In the case of `Oc1ccc(Nc2ccccc2)cc1`, the Potency entry in [1], in experiment [17], in experiment [2], in experiment [4], in experiment [7] and in [8] was “inactive” throughout. Further, the Potency entry in [15] and in [16] was “inactive” each time. Moreover, the Potency in experiment [9] is 27.3 µM (active). Also, the molecule was called inactive in experiment [10], in experiment [11], in experiment [12] and in experiment [13].
